# Test results from paper PMC7862700, “An all-to-all approach to the identification of sequence-specific readers for epigenetic DNA modifications on cytosine”.
# Legend:
# Experiment in all cases: DAPPL (digital affinity profiling via proximity ligation, sequencing); 10 mM Tris-HCl pH 7.5, 50 mM NaCl, 1 mM DTT, 4% glycerol, room temperature, 30 min; GST-TFs on glutathione beads, 16-mer random dsDNA library, 0.1% formaldehyde crosslink after washing; high values mean tight binding
# FLI1 = target: T1, FLI1 (Homo sapiens, UniProt Q01543 1-452); conditions: protein: recombinant; tags: N-terminal GST; dsDNA, one strand shown
# T1 sequence: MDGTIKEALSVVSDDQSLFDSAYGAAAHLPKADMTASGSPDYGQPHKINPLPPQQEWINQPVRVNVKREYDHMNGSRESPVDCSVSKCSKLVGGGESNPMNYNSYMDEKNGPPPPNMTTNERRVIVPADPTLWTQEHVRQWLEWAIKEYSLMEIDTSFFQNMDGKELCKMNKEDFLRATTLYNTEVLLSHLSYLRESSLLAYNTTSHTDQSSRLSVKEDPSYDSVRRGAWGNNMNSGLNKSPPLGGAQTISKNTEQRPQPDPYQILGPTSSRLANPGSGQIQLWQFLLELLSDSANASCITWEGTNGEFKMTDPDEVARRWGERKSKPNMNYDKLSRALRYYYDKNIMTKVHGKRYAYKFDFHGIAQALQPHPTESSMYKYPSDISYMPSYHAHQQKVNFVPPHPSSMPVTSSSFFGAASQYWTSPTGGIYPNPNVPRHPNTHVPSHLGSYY
# Outline: (§1)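 Pools of DNA-barcoded human transcription factors, expressed in yeast as GST fusions on glutathione beads and combined with a tag-only sample, were incubated with 200 nmole of a 16-mer random double-stranded DNA library. Incubation took 30 min at room temperature in Tris/NaCl/DTT/glycerol buffer and was followed by washing, 0.1% formaldehyde crosslinking, proximity ligation (BsaI/T4 ligase, 1 h, 37 °C), PCR amplification and sequencing on an Illumina NextSeq500. Binding signal is the ratio of a hexamer's read frequency for a factor to its frequency for the tag-only sample.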
# ELK1 = target: T2, ELK1 (Homo sapiens, UniProt P19419 1-428); conditions: protein: recombinant; tags: N-terminal GST; dsDNA, one strand shown
# T2 sequence: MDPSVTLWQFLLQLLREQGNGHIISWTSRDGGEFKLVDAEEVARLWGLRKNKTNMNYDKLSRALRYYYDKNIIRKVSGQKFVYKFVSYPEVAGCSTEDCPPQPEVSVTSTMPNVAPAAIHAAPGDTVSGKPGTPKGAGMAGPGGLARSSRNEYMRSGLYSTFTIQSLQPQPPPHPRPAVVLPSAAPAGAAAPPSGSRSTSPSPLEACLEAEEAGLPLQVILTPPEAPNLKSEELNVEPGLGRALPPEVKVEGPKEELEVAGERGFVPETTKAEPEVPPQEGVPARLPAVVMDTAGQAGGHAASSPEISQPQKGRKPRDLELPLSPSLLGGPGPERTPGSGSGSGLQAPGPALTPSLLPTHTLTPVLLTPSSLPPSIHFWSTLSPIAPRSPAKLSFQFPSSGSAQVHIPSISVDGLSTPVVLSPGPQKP
# Outline: as §1
# GABPA = target: T3, GABPA (Homo sapiens, UniProt Q06546 1-454); conditions: protein: recombinant; tags: N-terminal GST; dsDNA, one strand shown
# T3 sequence: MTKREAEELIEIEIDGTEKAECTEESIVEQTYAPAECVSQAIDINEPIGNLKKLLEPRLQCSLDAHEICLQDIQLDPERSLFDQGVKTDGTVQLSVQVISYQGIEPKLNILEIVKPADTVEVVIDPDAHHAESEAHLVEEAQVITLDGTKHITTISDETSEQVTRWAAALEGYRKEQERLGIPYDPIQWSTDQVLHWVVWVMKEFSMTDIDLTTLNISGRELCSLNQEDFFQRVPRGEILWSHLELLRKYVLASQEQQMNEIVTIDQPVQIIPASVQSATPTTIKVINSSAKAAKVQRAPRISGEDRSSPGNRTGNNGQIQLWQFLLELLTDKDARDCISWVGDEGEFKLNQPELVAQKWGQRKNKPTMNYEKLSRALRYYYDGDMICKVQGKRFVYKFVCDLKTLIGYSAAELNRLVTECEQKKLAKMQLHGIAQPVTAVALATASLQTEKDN
# Outline: as §1
# ERG = target: T4, ERG (Homo sapiens, UniProt P11308 1-479); conditions: protein: recombinant; tags: N-terminal GST; dsDNA, one strand shown
# T4 sequence: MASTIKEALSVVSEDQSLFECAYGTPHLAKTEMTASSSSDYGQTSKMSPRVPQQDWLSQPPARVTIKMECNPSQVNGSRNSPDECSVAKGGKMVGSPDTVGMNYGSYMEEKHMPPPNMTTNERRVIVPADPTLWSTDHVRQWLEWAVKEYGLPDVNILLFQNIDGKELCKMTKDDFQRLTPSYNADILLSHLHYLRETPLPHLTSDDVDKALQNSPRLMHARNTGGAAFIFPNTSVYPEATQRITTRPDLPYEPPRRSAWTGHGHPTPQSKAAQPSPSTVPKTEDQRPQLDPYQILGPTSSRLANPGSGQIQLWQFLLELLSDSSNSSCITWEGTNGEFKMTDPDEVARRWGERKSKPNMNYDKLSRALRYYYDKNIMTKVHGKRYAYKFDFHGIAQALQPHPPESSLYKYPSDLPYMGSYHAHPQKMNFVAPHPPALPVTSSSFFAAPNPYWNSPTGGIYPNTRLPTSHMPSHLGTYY
# Outline: as §1
# ELF1 = ELF1 (Homo sapiens, UniProt P32519 1-619); conditions: protein: recombinant; tags: N-terminal GST; dsDNA, one strand shown
# Outline: as §1
# EHF = target: T5, EHF (Homo sapiens, UniProt Q9NZC4 1-300); conditions: protein: recombinant; tags: N-terminal GST; dsDNA, one strand shown
# T5 sequence: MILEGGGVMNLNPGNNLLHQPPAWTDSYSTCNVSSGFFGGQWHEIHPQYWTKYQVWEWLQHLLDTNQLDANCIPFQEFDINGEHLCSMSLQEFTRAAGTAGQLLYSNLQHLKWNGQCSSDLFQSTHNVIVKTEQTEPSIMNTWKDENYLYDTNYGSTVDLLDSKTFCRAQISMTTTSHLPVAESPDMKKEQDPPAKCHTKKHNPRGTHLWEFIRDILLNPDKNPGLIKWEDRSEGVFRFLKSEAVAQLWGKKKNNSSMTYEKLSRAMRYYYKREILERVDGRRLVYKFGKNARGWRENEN
# Outline: as §1
# SPI1 = SPI1 (Homo sapiens, UniProt P17947 1-270); conditions: protein: recombinant; tags: N-terminal GST; dsDNA, one strand shown
# Outline: as §1
# SPIB = SPIB (Homo sapiens, UniProt Q01892 1-262); conditions: protein: recombinant; tags: N-terminal GST; dsDNA, one strand shown
# Outline: as §1
# ELK3 = target: T6, ELK3 (Homo sapiens, UniProt P41970 1-407); conditions: protein: recombinant; tags: N-terminal GST; dsDNA, one strand shown
# T6 sequence: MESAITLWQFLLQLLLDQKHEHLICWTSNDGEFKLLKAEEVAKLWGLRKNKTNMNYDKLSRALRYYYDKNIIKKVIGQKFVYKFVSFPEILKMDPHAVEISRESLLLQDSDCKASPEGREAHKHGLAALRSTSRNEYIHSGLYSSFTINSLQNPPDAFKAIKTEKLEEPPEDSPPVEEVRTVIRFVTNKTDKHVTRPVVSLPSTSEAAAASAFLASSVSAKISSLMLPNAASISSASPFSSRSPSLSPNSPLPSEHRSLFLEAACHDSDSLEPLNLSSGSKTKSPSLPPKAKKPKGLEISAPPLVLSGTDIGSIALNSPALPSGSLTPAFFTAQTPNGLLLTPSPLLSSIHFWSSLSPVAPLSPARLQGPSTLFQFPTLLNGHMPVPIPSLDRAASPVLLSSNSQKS
# Outline: as §1
# FEV = target: T7, FEV (Homo sapiens, UniProt Q99581 1-238); conditions: protein: recombinant; tags: N-terminal GST; dsDNA, one strand shown
# T7 sequence: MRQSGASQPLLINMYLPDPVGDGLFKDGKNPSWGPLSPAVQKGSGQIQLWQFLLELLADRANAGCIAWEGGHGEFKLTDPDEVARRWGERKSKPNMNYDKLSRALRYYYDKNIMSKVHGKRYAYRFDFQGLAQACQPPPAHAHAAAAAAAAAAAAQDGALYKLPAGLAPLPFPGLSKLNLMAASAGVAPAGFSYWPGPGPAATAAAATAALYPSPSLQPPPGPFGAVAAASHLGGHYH
# Outline: as §1
# ETV5 = ETV5 (Homo sapiens, UniProt P41161 1-510); conditions: protein: recombinant; tags: N-terminal GST; dsDNA, one strand shown
# Outline: as §1
# HSF1 = HSF1 (Homo sapiens, UniProt Q00613 1-529); conditions: protein: recombinant; tags: N-terminal GST; chain copies: 3; dsDNA, one strand shown
# Outline: as §1
# SPIC = target: T8, SPIC (Homo sapiens, UniProt Q8N5J4 1-248); conditions: protein: recombinant; tags: N-terminal GST; dsDNA, one strand shown
# T8 sequence: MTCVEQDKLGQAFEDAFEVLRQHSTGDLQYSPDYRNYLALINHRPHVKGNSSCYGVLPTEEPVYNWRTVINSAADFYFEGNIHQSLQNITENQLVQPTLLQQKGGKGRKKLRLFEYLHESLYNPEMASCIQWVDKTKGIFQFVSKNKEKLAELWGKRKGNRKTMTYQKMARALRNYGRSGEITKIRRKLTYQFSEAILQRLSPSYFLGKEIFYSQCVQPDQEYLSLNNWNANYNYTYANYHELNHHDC
# Outline: as §1
# ELF4 = ELF4 (Homo sapiens, UniProt Q99607 1-663); conditions: protein: recombinant; tags: N-terminal GST; dsDNA, one strand shown
# Outline: as §1
# ELK4 = target: T9, ELK4 (Homo sapiens, UniProt P28324-2 1-405); conditions: protein: recombinant; tags: N-terminal GST; dsDNA, one strand shown
# T9 sequence: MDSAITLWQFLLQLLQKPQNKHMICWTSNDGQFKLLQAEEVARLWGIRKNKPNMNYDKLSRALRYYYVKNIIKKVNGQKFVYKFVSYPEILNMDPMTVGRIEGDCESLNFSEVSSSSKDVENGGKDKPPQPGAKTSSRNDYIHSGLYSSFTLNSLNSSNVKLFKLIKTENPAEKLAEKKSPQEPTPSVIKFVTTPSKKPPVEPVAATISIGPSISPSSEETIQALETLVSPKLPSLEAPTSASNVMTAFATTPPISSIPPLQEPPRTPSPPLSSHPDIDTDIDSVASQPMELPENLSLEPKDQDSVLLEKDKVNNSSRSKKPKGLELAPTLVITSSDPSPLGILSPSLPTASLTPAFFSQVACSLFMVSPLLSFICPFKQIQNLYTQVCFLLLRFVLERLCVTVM
# Outline: as §1
# ETV2 = target: T10, ETV2 (Homo sapiens, UniProt O00321 1-342); conditions: protein: recombinant; tags: N-terminal GST; dsDNA, one strand shown
# T10 sequence: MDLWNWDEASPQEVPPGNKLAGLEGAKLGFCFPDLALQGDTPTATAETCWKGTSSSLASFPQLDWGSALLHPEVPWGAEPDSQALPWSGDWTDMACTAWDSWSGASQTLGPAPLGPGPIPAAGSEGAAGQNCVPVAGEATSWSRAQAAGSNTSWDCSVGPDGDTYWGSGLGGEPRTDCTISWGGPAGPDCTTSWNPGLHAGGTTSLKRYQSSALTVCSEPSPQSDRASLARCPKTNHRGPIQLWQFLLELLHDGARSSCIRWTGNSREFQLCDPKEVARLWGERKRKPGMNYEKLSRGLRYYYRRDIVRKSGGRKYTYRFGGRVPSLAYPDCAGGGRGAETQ
# Outline: as §1
# ELF3 = target: T11, ELF3 (Homo sapiens, UniProt P78545 1-371); conditions: protein: recombinant; tags: N-terminal GST; dsDNA, one strand shown
# T11 sequence: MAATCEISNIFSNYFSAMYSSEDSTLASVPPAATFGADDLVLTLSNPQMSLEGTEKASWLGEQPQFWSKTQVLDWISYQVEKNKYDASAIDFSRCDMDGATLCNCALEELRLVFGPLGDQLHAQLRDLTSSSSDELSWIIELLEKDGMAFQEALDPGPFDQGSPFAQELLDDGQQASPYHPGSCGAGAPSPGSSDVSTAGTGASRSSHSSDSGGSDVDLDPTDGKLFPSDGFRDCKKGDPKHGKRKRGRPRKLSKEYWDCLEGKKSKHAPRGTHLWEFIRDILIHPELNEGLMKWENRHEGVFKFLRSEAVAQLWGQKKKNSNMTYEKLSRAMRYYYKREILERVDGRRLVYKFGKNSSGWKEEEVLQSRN
# Outline: as §1
# CRX = CRX (Homo sapiens, UniProt O43186 1-299); conditions: protein: recombinant; tags: N-terminal GST; dsDNA, one strand shown
# Outline: as §1
# ETV1 = ETV1 (Homo sapiens, UniProt P50549 1-477); conditions: protein: recombinant; tags: N-terminal GST; dsDNA, one strand shown
# Outline: as §1
# Chain of SPIB (Q01892 whole entry): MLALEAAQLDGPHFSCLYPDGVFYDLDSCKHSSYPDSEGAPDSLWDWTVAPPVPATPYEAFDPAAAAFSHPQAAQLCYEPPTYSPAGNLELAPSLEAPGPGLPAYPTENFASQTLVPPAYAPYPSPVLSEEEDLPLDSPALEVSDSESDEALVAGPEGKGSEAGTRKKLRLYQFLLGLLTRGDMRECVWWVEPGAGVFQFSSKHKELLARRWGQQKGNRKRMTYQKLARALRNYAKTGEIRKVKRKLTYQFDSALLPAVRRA
# Chain of ETV1 (P50549 whole entry): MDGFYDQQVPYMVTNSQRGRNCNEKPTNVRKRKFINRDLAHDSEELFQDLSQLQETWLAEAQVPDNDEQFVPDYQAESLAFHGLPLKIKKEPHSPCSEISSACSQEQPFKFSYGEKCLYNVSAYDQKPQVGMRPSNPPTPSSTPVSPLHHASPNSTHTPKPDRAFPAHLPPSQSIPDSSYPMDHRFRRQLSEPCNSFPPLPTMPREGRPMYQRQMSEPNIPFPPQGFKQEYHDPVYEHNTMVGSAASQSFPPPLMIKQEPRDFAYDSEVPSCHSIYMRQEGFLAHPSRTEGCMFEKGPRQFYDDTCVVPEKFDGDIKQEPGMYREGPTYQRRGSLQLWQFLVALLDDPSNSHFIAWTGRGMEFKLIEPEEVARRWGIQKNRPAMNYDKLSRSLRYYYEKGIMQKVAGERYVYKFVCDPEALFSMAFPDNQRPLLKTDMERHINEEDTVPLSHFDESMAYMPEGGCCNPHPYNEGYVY
# Chain of ELF4 (Q99607 whole entry): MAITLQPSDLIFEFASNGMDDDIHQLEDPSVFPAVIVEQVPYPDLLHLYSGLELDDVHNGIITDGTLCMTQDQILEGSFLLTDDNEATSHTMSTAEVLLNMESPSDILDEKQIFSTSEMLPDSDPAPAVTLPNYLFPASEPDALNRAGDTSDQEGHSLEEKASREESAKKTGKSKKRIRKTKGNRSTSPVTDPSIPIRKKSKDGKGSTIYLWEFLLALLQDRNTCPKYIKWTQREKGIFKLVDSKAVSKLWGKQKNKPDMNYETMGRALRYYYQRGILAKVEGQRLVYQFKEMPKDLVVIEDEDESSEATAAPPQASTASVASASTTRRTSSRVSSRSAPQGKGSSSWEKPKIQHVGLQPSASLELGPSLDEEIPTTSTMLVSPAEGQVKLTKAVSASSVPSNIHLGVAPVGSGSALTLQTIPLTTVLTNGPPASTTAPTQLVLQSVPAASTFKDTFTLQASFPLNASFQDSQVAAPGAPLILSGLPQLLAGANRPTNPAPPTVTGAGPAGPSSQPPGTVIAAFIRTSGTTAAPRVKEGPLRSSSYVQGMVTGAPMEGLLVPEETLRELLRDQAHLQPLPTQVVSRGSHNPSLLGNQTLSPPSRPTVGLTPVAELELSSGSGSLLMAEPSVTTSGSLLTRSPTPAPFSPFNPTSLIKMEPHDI
# Chain of HSF1 (Q00613 whole entry): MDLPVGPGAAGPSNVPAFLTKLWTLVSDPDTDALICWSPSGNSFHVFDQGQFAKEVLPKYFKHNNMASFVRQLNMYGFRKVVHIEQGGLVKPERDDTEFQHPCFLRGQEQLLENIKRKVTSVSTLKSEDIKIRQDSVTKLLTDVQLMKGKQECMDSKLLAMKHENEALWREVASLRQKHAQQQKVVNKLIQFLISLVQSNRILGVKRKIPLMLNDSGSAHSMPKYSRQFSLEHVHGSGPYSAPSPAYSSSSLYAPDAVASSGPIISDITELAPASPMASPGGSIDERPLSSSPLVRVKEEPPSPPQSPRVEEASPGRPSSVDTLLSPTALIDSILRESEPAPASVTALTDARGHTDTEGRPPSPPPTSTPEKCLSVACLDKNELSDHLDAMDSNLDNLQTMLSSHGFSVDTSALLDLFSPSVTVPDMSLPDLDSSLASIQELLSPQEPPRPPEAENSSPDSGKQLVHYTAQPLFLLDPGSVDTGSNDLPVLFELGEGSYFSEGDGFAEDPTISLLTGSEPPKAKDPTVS
# Chain of ETV5 (P41161 whole entry): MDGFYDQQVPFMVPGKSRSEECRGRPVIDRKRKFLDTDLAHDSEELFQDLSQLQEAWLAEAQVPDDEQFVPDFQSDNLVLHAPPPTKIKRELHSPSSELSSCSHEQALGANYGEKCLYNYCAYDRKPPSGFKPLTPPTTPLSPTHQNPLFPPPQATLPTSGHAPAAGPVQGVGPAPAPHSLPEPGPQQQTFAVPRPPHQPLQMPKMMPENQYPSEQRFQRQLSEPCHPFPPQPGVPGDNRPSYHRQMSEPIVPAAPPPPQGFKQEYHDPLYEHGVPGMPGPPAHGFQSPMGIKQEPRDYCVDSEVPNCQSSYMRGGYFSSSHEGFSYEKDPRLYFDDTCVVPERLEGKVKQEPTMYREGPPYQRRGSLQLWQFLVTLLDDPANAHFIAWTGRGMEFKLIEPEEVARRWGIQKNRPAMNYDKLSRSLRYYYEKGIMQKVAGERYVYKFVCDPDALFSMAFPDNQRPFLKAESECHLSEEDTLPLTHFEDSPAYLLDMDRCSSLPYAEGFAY
# Chain of ELF1 (P32519 whole entry): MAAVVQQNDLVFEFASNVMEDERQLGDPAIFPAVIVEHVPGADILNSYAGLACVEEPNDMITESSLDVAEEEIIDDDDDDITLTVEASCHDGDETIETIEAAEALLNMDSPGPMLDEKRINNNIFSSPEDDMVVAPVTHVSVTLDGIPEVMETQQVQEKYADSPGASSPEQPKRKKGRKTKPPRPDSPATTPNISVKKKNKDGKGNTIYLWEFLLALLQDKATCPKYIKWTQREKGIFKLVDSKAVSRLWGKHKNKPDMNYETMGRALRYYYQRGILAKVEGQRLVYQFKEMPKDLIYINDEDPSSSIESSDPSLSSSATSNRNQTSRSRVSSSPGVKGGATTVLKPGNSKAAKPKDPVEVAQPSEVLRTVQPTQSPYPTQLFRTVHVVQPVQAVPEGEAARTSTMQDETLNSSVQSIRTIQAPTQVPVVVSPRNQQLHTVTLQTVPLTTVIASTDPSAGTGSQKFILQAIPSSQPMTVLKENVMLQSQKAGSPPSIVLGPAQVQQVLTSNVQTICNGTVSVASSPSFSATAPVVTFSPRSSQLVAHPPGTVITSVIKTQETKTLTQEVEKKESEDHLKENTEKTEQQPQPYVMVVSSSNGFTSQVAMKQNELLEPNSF
# Chain of CRX (O43186 whole entry): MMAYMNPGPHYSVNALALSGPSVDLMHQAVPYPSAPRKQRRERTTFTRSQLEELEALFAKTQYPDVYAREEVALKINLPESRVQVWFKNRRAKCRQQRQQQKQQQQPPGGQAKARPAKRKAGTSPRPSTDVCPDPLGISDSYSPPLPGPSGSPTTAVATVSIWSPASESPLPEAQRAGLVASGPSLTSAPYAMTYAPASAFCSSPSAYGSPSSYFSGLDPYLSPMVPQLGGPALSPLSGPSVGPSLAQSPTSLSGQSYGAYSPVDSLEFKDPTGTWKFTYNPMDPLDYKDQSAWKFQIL
sequence,measurement,setting,value
CTACCA,binding signal,FLI1,"1.27 fold enrichment (6-mer frequency, TF over GST control)"
same,binding signal,ELK1,"1.27 fold enrichment (6-mer frequency, TF over GST control)"
same,binding signal,GABPA,"1.42 fold enrichment (6-mer frequency, TF over GST control)"
same,binding signal,ERG,"1.29 fold enrichment (6-mer frequency, TF over GST control)"
same,binding signal,ELF1,"1.39 fold enrichment (6-mer frequency, TF over GST control)"
same,binding signal,EHF,"1.22 fold enrichment (6-mer frequency, TF over GST control)"
same,binding signal,SPI1,"1.26 fold enrichment (6-mer frequency, TF over GST control)"
same,binding signal,SPIB,"1.23 fold enrichment (6-mer frequency, TF over GST control)"
same,binding signal,ELK3,"1.16 fold enrichment (6-mer frequency, TF over GST control)"
same,binding signal,FEV,"1.14 fold enrichment (6-mer frequency, TF over GST control)"
same,binding signal,ETV5,"1.2 fold enrichment (6-mer frequency, TF over GST control)"
same,binding signal,HSF1,"1.24 fold enrichment (6-mer frequency, TF over GST control)"
same,binding signal,SPIC,"1.14 fold enrichment (6-mer frequency, TF over GST control)"
same,binding signal,ELF4,"1.39 fold enrichment (6-mer frequency, TF over GST control)"
same,binding signal,ELK4,"1.24 fold enrichment (6-mer frequency, TF over GST control)"
same,binding signal,ETV2,"1.1 fold enrichment (6-mer frequency, TF over GST control)"
same,binding signal,ELF3,"1.17 fold enrichment (6-mer frequency, TF over GST control)"
same,binding signal,CRX,"1.09 fold enrichment (6-mer frequency, TF over GST control)"
same,binding signal,ETV1,"1.27 fold enrichment (6-mer frequency, TF over GST control)"
